Compound activity (PubChem)
Only some compounds are listed: those with a hit (about 8.2% of all), similar ones and a draw of the others.
ELG1 repair inh: ELG1-dependent DNA repair inhibition; HEK293T ELG1-luciferase reporter, luminescence, 16 h; DNA damage induced by 5-fluorouridine; Potency, µM (top dose mostly 46.1 µM), actives largely listed as inhibitors; actives 2.3% (n = 330,000); AID 504467; also: nearly all actives have a fitted effect of over 55% in size
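Step one: seed 2,000 cells per well. Step two: pin-transfer compound or DMSO alongside 5-fluorouridine. Step three: incubate 16 hr, 37 °C, 5% CO2. Step four: add ONE-Glo, wait 30 min, read luminescence.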
KB-V1 cytotox: KB-V1 MDR subline cytotoxicity; KB-V1 MDR cells viability, CellTiter-Glo, 72 h; Potency, µM (doses to about 46.1 µM), hits mostly cytotoxic; actives 3.4% (n = 400,000); also: nearly all actives have a fitted effect of over 60% in size
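KB-V1 MDR subline cells in DMEM (phenol-red free, 10% FBS) exposed to compounds in qHTS concentration series for 72 h at 37 degrees C. Viability read by CellTiter-Glo luminescence; concentration-effect curves fitted after normalization and correction.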
KB-3-1 tox: kills parental KB-3-1 adenocarcinoma cells; AID 1347075; Potency, µM (highest dose often 46.1 µM), usual class: cytotoxic; KB-3-1 viability, CellTiter-Glo ATP luminescence, 72 h; actives 1.4% (n = 400,000); also: nearly all actives have a fitted effect of over 60% in size
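Parental KB-3-1 adenocarcinoma cells in phenol-red-free DMEM with 10% FBS were pin-treated with compounds at several concentrations, incubated 72 h at 37 °C, and viability read by CellTiter-Glo luminescence; concentration-effect curves were fitted after normalization.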
MCF10A rerep: DNA re-replication induction in MCF 10a cells; Potency, µM (top dose mostly 46.1 µM), usual class: activators; actives 2.9% (n = 350,000); AID 624296; MCF 10A DNA re-replication, Hoechst nuclear intensity, 48 h; also: nearly all actives have a fitted effect of over 50% in size
SW480 rerep: induces DNA re-replication in SW480 colon adenocarcinoma cells; SW480 DNA re-replication, Hoechst DNA content imaging, 48 h; Potency, µM (highest dose often 46.1 µM), hits mostly activators; actives 1.8% (n = 340,000); AID 624297; also: nearly all actives have a fitted effect of over 55% in size
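Image-based read-out: total Hoechst fluorescence of nuclei (405 nm excitation, 500-530 nm emission), with hits raising the fraction of high-intensity nuclei. SW480 colon cells incubated 48 hr with compounds at 37 C.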
Numbers stand for hits; – = inactive; ? = inconclusive; · = no result shown; [ ] = another dose, or the depositor's remark. Calls follow the shape of the dose curve; as a rule, active = well fitted curve in the direction sought with a large enough effect; inconclusive = small, poorly fitted or top-dose-only effect, or another doubt; inactive = no such curve, though single readings can be large; an effect the other way counts as inactive or inconclusive.

SMILES	ELG1 repair inh	KB-V1 cytotox	KB-3-1 tox	MCF10A rerep	SW480 rerep
CC1CCCN(S(=O)(=O)c2cccc(C(=O)OCC(=O)N(C)Cc3c(F)cccc3Cl)c2)C1 (centres undefined)	?	?	–	–	–
COc1ccc(C(=O)c2no[n+]([O-])c2C(=O)c2ccc(OC)cc2)cc1	–	?	?	9.2µM	?
Cc1ccc(S(=O)(=O)CC(CN2CCOCC2)N2CCOCC2)cc1 (centres undefined)	–	–	–	–	–
O=C(CSc1nnc(-c2ccncc2)n1-c1ccccc1)N1CCN(c2ccc(Cl)cc2)CC1	?	16µM	–	?	–
Cc1ccc(C)c(C(=O)OCC(=O)N(C)c2ccccc2)c1	–	–	–	–	–
COc1ccc(-c2nc(Cn3c(SCc4ccc(F)cc4)nc4ccncc43)c(C)o2)cc1OC	?	–	?	3.66µM	–
CCN1C(=NCCOC)N[C@@H](c2ccccc2)[C@H](C(=O)OC)[C@H]1C	?	?	–	–	–
O=S(=O)(c1ccc(Cl)cc1)c1snnc1-c1ccccc1	?	?	5.8µM	?	?
O=C(Nc1nnc(-c2cccnc2)o1)c1cccc([N+](=O)[O-])c1	18.3µM	·	·	·	·
S=c1nc[nH]c2c1ncn2C1CCCC1	–	–	–	–	–
CNC(=O)Nc1cc(C)nn1C	–	–	–	–	23µM
COc1ccc(-n2nnnc2SCC(=O)c2ccc3c(c2)OCCO3)c(OC)c1	–	9.2µM	–	–	–
CCCCn1c(-c2csc3c2CCCC3)n[nH]c1=S	–	21µM	–	–	–
CN(C)c1ccc(C(CNC(=O)c2ccc(C(C)(C)C)cc2)N2CCCC2)cc1 (centres undefined)	·	–	?	·	·
CC(C)c1ccc(/C=N/NC(=O)c2cc(-c3cccc([N+](=O)[O-])c3)n[nH]2)cc1	?	–	?	18µM	–
C=CCn1c(SCC(=O)N(CC)C2CCS(=O)(=O)C2)nc2cc(C(=O)O)ccc2c1=O (centres undefined)	–	–	–	–	–
CC(C)(C)n1nnnc1C(c1cc2ccccc2o1)N1CCCCC1 (centres undefined)	·	?	–	·	·
COCCn1c(C)cc(C(=O)CSc2nc(C)nc3sc4c(c23)CCC4)c1C	·	2.6µM	?	?	–
Cc1nn(C)c2c1c(C(F)(F)F)cc(=O)n2Cc1cccc(Br)c1	·	–	–	·	·
Cc1nc(Nc2ccncc2)c2oc3ccccc3c2n1	16µM	–	?	?	?
CCOC(=O)c1cnc(Nc2nc3ccccc3o2)nc1CSC(=S)N(CC)CC	?	?	1.3µM	?	?
CCN1CCN(c2cc(C)c3cc(NC(=S)NCc4cccs4)ccc3n2)CC1	–	–	–	7.3µM	?
CCN(Cc1ccccc1)c1ccc(N=Nc2nn(C)c(C)c2[N+](=O)[O-])cc1	?	6.5µM	?	–	–
CCOc1cc(/C=N/NC(=O)CN2CCOCC2)ccc1OCc1ccccc1	–	?	–	–	–
N#Cc1cc(N2CCCCC2)c([N+](=O)[O-])cc1C#N	–	–	–	?	–
SMILES	ELG1 repair inh	KB-V1 cytotox	KB-3-1 tox	MCF10A rerep	SW480 rerep
COc1ccc(OC)c(C(=O)N/N=C/c2ccccn2)c1	–	–	–	–	–
CSC1=C(C#N)C(c2ccccc2)C(C(C)=O)=C(C)N1 (centres undefined)	–	–	–	–	–
CN(Cc1ccccc1)S(=O)(=O)c1cccc2cccnc12	–	20.6µM	–	–	–
O=S(=O)(c1ccc(Cl)cc1)c1nc(-c2cccs2)oc1SCc1ccc(F)cc1	·	?	–	·	·
NC(=O)c1c(NC(=O)c2ccco2)sc2c1CCCC2	·	–	–	·	·
O=C(NC1CCCc2ccccc21)c1ccccc1 (centres undefined)	–	–	–	–	–
CCOC(=O)c1nc(Nc2ccc(C(=O)O)cc2)c2ccccc2n1	–	–	–	–	–
CCc1ccc(CNC(=O)C2CCCN(c3nn4c(=O)cc(C)nc4s3)C2)cc1 (centres undefined)	–	–	–	–	–
CCOC(=O)Nc1ccc(N2CCOCC2)c(S(=O)(=O)Nc2ccc(Cl)cc2)c1	–	?	–	?	20.6µM
COc1ccc(-c2csc(NC(=O)CCn3cnc4ccccc4c3=O)n2)cc1OC	7.3µM	18µM	–	–	–
O=C(O)C=Cc1c[nH]c2nccnc12	·	–	–	·	·
Cc1ccccc1-n1ncc2c1CC(C)(C)CC2NC(=O)CCC(F)(F)F (centres undefined)	–	–	–	–	–
CCN(CC(=O)Nc1c(F)cccc1F)C(=O)c1ccc(=O)n(C)n1	·	–	–	–	–
CCO/C=N/Nc1nc(C(F)(F)F)nc2c1cnn2Cc1ccccc1	?	–	–	18µM	?
Clc1ccc2c(NCCNC3CCCCC3)ccnc2c1	·	?	?	?	6.5µM
CC1=C(C(=O)N(C)C)CC(CC(=O)NC(c2ccccc2)c2ccccc2)C(=O)N1CCC1=CCCCC1 (centres undefined)	·	–	–	·	·
Cc1cc(C)n(-c2nc3ccccc3nc2Nc2ccc3c(c2)OCO3)n1	–	–	–	16µM	–
Cc1ccccc1NC(=S)NCc1ccc2[nH]c3c(c2c1)CCCC3	?	–	–	6.5µM	?
C=C1C(=O)O[C@H]2[C@H]1[C@H](OC(=O)/C(C)=C\C)C[C@]1(CO1)[C@@H]1[C@H](OC(C)=O)C=C(C)[C@]21O	·	–	–	3.3µM	?
COc1cccc(C(CCc2cc(OC)c(OC)c(OC)c2)NC(C)=O)c1 (centres undefined)	·	–	–	–	–
CCOC(=O)CSc1nc2ccccc2c(=O)n1-c1ccc(C(=O)NCCOC)cc1	–	?	–	–	–
COc1cc(C(=O)N2CCCC(C)(C(=O)NS(=O)(=O)C3CC3)C2)cc(OC)c1OC (centres undefined)	·	–	–	·	·
Oc1cc2cc(-c3csc(-c4ccc(F)cc4)n3)ccc2[nH]1	·	–	–	·	·
Cc1ccc(NC(=O)C2CCN(c3nc4ccccc4nc3C(F)(F)F)CC2)cc1F	·	–	–	·	·
COc1ccccc1/C=C/C(=O)OCC(=O)N1CCN(S(=O)(=O)c2ccc(C)cc2C)CC1	?	–	–	–	–
SMILES	ELG1 repair inh	KB-V1 cytotox	KB-3-1 tox	MCF10A rerep	SW480 rerep
OC(CN1CCCCC1)Cn1c2ccccc2c2cc(Br)ccc21 (centres undefined)	–	16.4µM	?	?	?
N#Cc1ccccc1NC(=O)C1CCCO1 (centres undefined)	·	–	–	·	·
COc1ccc(Sc2ccc(-c3nc4cnccn4c3NC3CCCCC3)cc2OC)cc1	?	?	?	3.3µM	18µM
Cc1ccc(Cn2nc(C)c(NC(=O)CSc3nc4c(c(C(F)(F)F)n3)CCc3ccccc3-4)c2C)cc1	–	4.1µM	?	?	–
O=C(NCc1ccccc1F)C1CCCN(C(=O)NC2CCCCC2)C1 (centres undefined)	–	21µM	–	–	–
O=C(Nc1ccc2oc(-c3ccccc3)nc2c1)c1ccco1	?	23µM	–	–	–
